Source: PubChem BioAssay (NCI)
The panel holds about 83,000 compounds, 20% with a hit somewhere; the sample as a whole holds those more often.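 Percent growth is the endpoint: 0 to 100 indicates growth inhibition (40 means 60% inhibition), 0 means no net growth, and negative values indicate cell death.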 Calls of active or inactive are those of the source.

These molecules were tested on A549/ATCC NSCLC (assay: NCI-60 one-dose screen, 48 h (100 = growth as untreated, 0 = no growth, -100 = all killed)). Details: 10 µM unless noted.
Experimental: Growth inhibition of the A549/ATCC human Non-Small Cell Lung tumor cell line is measured as a screen for anti-cancer activity. Cells are grown in 96 well plates and exposed to the test compound for 48 hours. Compounds are tested at a single concentration, which is 10^-5 M for most compounds. The reported endpoint is percent growth (GI% or GIPRCNT), where numbers from 0 - 100% represent growth inhibition, and numbers from -100% - 0 represent cell death. For example, a value of 40 represents 60% growth inhibition. A value of 0 means no net growth occurred over the course of the experiment. A value of -40 indicates 40% of cells at the beginning of the experiment died by the end of the experiment. A value of -100 means all cells are dead at the end of the experiment.
NCI-60 Human Tumor Cell Lines Screen was performed using the standard one-dose NCI protocol, which is described in more detail at https://dtp.cancer.gov/discovery_development/nci-60/default.htm.
Compounds with GIPRCNT values below 10 were considered active. Activity score was based on GIPRCNT using the following formula: […]
Score is 0 for GIPRCNT values of 100 or above, 50 for GIPRCNT values of 0, and 100 for GIPRCNT values of -100.
With `O=C1c2ccccc2C(=O)c2cc(Cn3cc[n+](Cc4ccc5ccccc5c4)c3)ccc21` the growth was 110% (inactive).
In the case of `CCOC(=O)c1ccc(-c2ccc3cc(OC)ccc3c2)nc1C`, the growth is reported as 95.4% (inactive).
With `O=[N+]([O-])c1ccc(-c2cc3c(Nc4ccc(Cl)c(C(F)(F)F)c4)ncnc3s2)cc1` the growth was 10.1% (inactive).
In the case of `COc1ccc(Nc2ncc(Br)c(NCCCNC(=O)C3CCC3)n2)cc1`, the growth is reported as 19.8% (inactive).
For `COc1cc2oc(-c3cccc(C(=O)Nc4ccc(C)cc4)c3)cc(=O)c2c(OC)c1OC`, the growth was 33.8% (inactive).
`CC(C)c1ccc(NC(=O)Cc2ccc(Nc3ncnc4cc(-c5cnn(CCN(C)C)c5)ccc34)cc2)cc1` was tested, and the growth was -35.7% [30 µM] (active).
With `COc1ccc(Cn2cnc3cc(C(=O)Nc4cccc5ccccc45)ccc32)c(OC)c1` the growth was 16% [30 µM] (inactive).
In the case of `Cc1ccc(NC(=O)C(Cl)Cl)cc1`, the growth is reported as 90.8% (inactive).
With `Cc1c(C(N)=O)sc2nc(C)n(/N=c3\scc(-c4ccccc4)n3Cc3ccccc3)c(=O)c12` the growth was 0% (active).
With `O=S(=O)(Cc1ccccc1)c1nc2ccccc2s1` the growth was 98.4% (inactive).
`Cc1cc2c(F)c(Oc3ncnc(Nc4ccc(N5C[C@@H](C)N[C@@H](C)C5)cc4)c3C#N)cc(F)c2[nH]1` was tested, and the growth was 13.7% (inactive).
In the case of `CC1(C)N=C(N)N=C(N)N1c1cccc(CN)c1`, the growth is reported as 91% (inactive).
`Cc1ccccc1NC(=O)CN(C)C` was tested, and the growth was 95.7% (inactive).
In the case of `CCOC(=O)C1C(=O)C=C(c2cnccn2)CC1c1ccc(OC)c(OC)c1` (stereo not given), the growth is reported as 86.6% (inactive).
For `O=S(=O)(NCCNc1cc(-c2c(-c3cccc(O)c3)nc3sccn23)ccn1)c1ccc(Cl)cc1`, the growth was 57.6% (inactive).
In the case of `CNC(=O)c1cc(Oc2ccc3nc(Nc4cc(Cl)cc(Cl)c4)ccc3c2)ccn1`, the growth is reported as 49.3% (inactive).
With `O=[N+]([O-])c1cccc(/C=C/c2ccccn2)c1` the growth was 73.5% (inactive).
For `Nc1nc(N)c(-c2ccc(Cl)cc2)c(/C=C/c2ccc([N+](=O)[O-])cc2)n1`, the growth was 47.9% (inactive).
For `O=C1C=CC(=Nc2cc(Br)c(O)c(Br)c2)C=C1`, the growth was 118% (inactive).
In the case of `COc1cc2ccccc2cc1C(=O)NC(=S)Nc1ccc(-c2nc3ccccc3[nH]2)cc1`, the growth is reported as 92.1% (inactive).
With `CNC(=O)NCC1OC(n2cnc3c(NC(=O)Nc4ccccc4)ncnc32)C2OC(C)(C)OC12` (stereo not given) the growth was 103% (inactive).
With `CCOc1ccc(-c2nc3ccc(-c4nc5ccc(N6CCN(C)CC6)cc5[nH]4)cc3[nH]2)cc1OCC` the growth was 79.2% (inactive).
With `COc1cc(/C=C/C(=O)c2cccc(-n3cc(-c4ccc(Cl)cc4)[nH]c3=O)c2)cc(OC)c1OC` the growth was 88.6% (inactive).
`CCOC(=O)C1=C(C)NC(SCc2nnc(-c3ccc(Cl)cc3)o2)=NC1c1ccc(Cl)cc1Cl` (stereo not given) was tested, and the growth was 53.5% (inactive).
In the case of `O=C1Nc2ccccc2SC1C1SC(=S)N(Cc2ccccc2)C1=O` (stereo not given), the growth is reported as 93% (inactive).
For `C=C1C(=O)O[C@H]2[C@H]1CC/C(COC(=O)/C=C\C(=O)NCc1ccc(Cn3c(=O)sn(-c4ccc(OC)cc4)c3=O)cc1)=C\CC[C@@]1(C)O[C@@H]21`, the growth was 12.6% (inactive).
In the case of `CCNCCNc1cc(-c2ccc(C#N)cc2)c(C#N)c2nc3ccccc3n12`, the growth is reported as 2.81% (active).
In the case of `Cc1ccc(/C=C(\C#N)n2nnc3cc(Cl)c(Cl)cc32)cc1`, the growth is reported as 38.8% (inactive).
For `CN(C)S(=O)(=O)n1cnc([C@@H]2[C@@H]3C(=O)OC[C@@H]3C[C@]23N=CN(Cc2ccccc2)C3=O)c1`, the growth was 123% (inactive).
For `CS(=O)(=O)c1ccc(-c2nc3cc(Cl)ccc3n2CC(=O)N/N=C/c2ccc(Cl)cc2)cc1`, the growth was 68.5% (inactive).
`CCc1c(C(=O)N[C@@H]2c3cc(Cl)ccc3CC[C@@H]2O)[nH]c(C)c1C(C)=O` was tested, and the growth was 62% (inactive).
In the case of `O=C1CCC(N2C(=O)c3cccc(NCCCC4CCN(CCNC(=O)c5cc6c(o5)C(=O)c5ccccc5C6=O)CC4)c3C2=O)C(=O)N1` (stereo not given), the growth is reported as -41.9% (active).
For `COc1ccc(-c2nnc(-c3ccc4c(c3)nc(-c3ccccc3)n4C3CCCCC3)o2)cc1`, the growth was 50.3% (inactive).
`O=C(c1ccccc1)c1ccc(Cl)c([N+](=O)[O-])c1` was tested, and the growth was 103% (inactive).
In the case of `Cl.Fc1c[c-]c(-c2ccccn2)c(F)c1.[Pt].c1ccc([PH+](c2ccccc2)c2ccccc2[PH+](c2ccccc2)c2ccccc2)cc1`, the growth is reported as -68.9% (active).
`C[N+](C)(C)CCOC(OCC[N+](C)(C)C)(c1ccccc1)c1ccccc1` was tested, and the growth was 100% (inactive).
In the case of `Clc1ccc2[nH]c3c(NCCCN4CCOCC4)ncnc3c2c1`, the growth is reported as 80.1% (inactive).
In the case of `Cc1ccc(/C(=N\N=C(N)N)c2ccccc2)cc1`, the growth is reported as 16.9% (inactive).
With `COc1ccccc1C(=O)NC(=S)Nc1ccc(-c2nc3ccccc3[nH]2)cc1` the growth was 58.7% (inactive).
With `COc1cc(/C=C/C(=O)c2ccc(Nc3nc(Nc4ccccc4)nc(Nc4ccc(Cl)cc4)n3)cc2)cc(OC)c1OC` the growth was 84.5% (inactive).
